PubChem BioAssay (NCI)
This is part of a sample that, as a whole, favours compounds with a hit. Of some 83,000 tested, about 20% had one in any assay.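 Note: values are percent growth. 100 is the growth of untreated cells, values between 100 and 0 indicate rising inhibition; between -100 and 0 indicates cell death.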 Values without a mark were called inactive. Calls of active or inactive are those of the source. The calls were made as follows: active = growth percent below 10; inactive = the rest.

Columns and labels:
Assay in all cases: NCI-60 one-dose screen, 48 h (100 = growth as untreated, 0 = no growth, -100 = all killed)
Settings in all cases: 10 µM unless noted
NCI-H23 lung = system: NCI-H23 lung
NCI-H226 lung = system: NCI-H226 lung
NCI-H322M lung = system: NCI-H322M lung
HOP-62 NSCLC = system: HOP-62 NSCLC
NCI-H460 lung = system: NCI-H460 lung
HOP-92 NSCLC = system: HOP-92 NSCLC
NCI-H522 lung = system: NCI-H522 lung
A549/ATCC NSCLC = system: A549/ATCC NSCLC
786-0 renal = system: 786-0 renal
COLO 205 colon = system: COLO 205 colon
DU-145 prostate = system: DU-145 prostate
K-562 leukemia = system: K-562 leukemia
MALME-3M melanoma = system: MALME-3M melanoma
MDA-MB-231 breast = system: MDA-MB-231 breast
RXF 393 renal = system: RXF 393 renal
SF-268 CNS = system: SF-268 CNS
SF-295 CNS = system: SF-295 CNS
SF-539 CNS = system: SF-539 CNS
UACC-257 melanoma = system: UACC-257 melanoma
M14 melanoma = system: M14 melanoma

Compound	growth (NCI-H23 lung)	growth (NCI-H226 lung)	growth (NCI-H322M lung)	growth (HOP-62 NSCLC)	growth (NCI-H460 lung)	growth (HOP-92 NSCLC)	growth (NCI-H522 lung)	growth (A549/ATCC NSCLC)	growth (786-0 renal)	growth (COLO 205 colon)	growth (DU-145 prostate)	growth (K-562 leukemia)	growth (MALME-3M melanoma)	growth (MDA-MB-231 breast)	growth (RXF 393 renal)	growth (SF-268 CNS)	growth (SF-295 CNS)	growth (SF-539 CNS)	growth (UACC-257 melanoma)	growth (M14 melanoma)
COc1cc(OC)c2c(=O)c3c(CC=C(C)C)cc(OC)c(O)c3oc2c1	93.7%	99.3%	83.7%	89.1%	99.2%	77%	53%	90.8%	90.1%	111%	85%	61.4%	114%	91.1%	100%	93.6%	89.7%	91.4%	107%	91%
N#CC1=C(N)Oc2c(sc3c(F)cccc23)C1c1ccc([N+](=O)[O-])cc1 (stereo not given)	-4.82% (active)	3.23% (active)	-24.2% (active)	-33.4% (active)	-26.8% (active)	-47.5% (active)	-26.3% (active)	4.46% (active)	-18.6% (active)	-41.7% (active)	3.51% (active)	1.99% (active)	-24.3% (active)	-66.2% (active)	-57.3% (active)	-23.1% (active)	-70.3% (active)	-79.2% (active)	-17.2% (active)	-50.9% (active)
CC1(C)CC[C@]23CC[C@]4(C)[C@H](CC[C@@H]5[C@@]6(C)C/C(=C/O)C(=O)C(C)(C)[C@@H]6CC[C@]54C)[C@H]2[C@H]1OC3	99.1%	105%	105%	102%	107%	105%	90.6%	106%	106%	111%	115%	105%	104%	97.6%	121%	108%	103%	101%	101%	103%
O=C(c1cccc(N2CCOCC2)n1)c1c[nH]c2ccccc12	92.7%	82.8%	97%	87.6%	86.7%	92.8%	88.3%	95.3%	98.7%	107%	99.8%	103%	95.1%	80.2%	99%	94.1%	100%	88.9%	87.7%	94.8%
COc1ccc(Oc2ccc(/C=C/C(=O)c3cc4ccccc4oc3=O)cc2)cc1	81%	92.2%	84.5%	85.6%	102%	58.2%	65.1%	95.2%	108%	120%	101%	78.7%	94.2%	76%	100%	80.9%	104%	92.5%	93.3%	90.5%
CCCc1cc(=O)oc2c(C(=O)CC(C)C)c(O)c(CC=C(C)C)c(O)c12	-29.1% (active)	23.5%	22.3%	51.1%	15.8%	-25.5% (active)	16%	23.8%	29.2%	50.3%	31.3%	14.3%	-6.82% (active)	-15.9% (active)	27.3%	26.5%	17.8%	42.2%	22.7%	33.6%
O=C(Nc1ccc(Oc2cccc(Cl)c2)c(Cl)c1)c1cccnn1	84.1%	78.8%	93.9%	101%	99.8%	84.4%	73.6%	75.3%	77.4%	106%	86.3%	77%	104%	95.5%	90.3%	83.9%	82.2%	95.3%	104%	92.8%
COC(=O)/C(CCC=C(C)C)=C1\[C@@H](OC(C)=O)C[C@@]2(C)[C@H]1C/C(=N/O)[C@H]1[C@@]3(C)CC/C(=N\O)[C@@H](C)[C@@H]3CC[C@@]12C	99.5%	96.8%	109%	105%	105%	95.4%	-57.1% (active)	94%	96.3%	106%	106%	83.6%	119%	86.5%	104%	89.1%	101%	89.4%	118%	98.6%
CCn1cc(C(=O)N/N=C/c2cccc(F)c2)c(=O)c2cc(F)c(N3CCNC(C)C3)c(F)c21 (stereo not given)	76.2%	97.1%	83.4%	86.5%	-79% (active)	51.2%	-29.8% (active)	-66.6% (active)	-39.7% (active)	17.5%	-87.5% (active)	-52.1% (active)	-67.4% (active)	-49.6% (active)	-21.6% (active)	39.4%	75.7%	-4.61% (active)	89%	-7.07% (active)
Cc1nc2ccccc2c(/C=C/c2ccc(F)cc2)c1C(=O)/C=C/c1ccccc1	20.7%	50.6%	37.7%	-4.45% (active)	-41.9% (active)	50.6%	5.78% (active)	25%	24.1%	10.5%	10.2%	6.31% (active)	31.1%	22.4%	-3.77% (active)	37.9%	32.5%	1.11% (active)	7.87% (active)	12.4%
CN(C)Cc1cc(C(C)(C)C)cc(Br)c1O	107%	101%	118%	110%	86.5%	87.5%	103%	109%	101%	102%	109%	106%	122%	113%	93.9%	104%	97.3%	88.6%	119%	101%
Oc1ccc(-c2nc3ccc4[nH]ncc4c3c3c2CCCC3)c(F)c1	29.5%	56.4%	37.8%	35.7%	29%	68.9%	-4.04% (active)	15.7%	29.4%	77.4%	37%	19.5%	24.9%	59.9%	16%	36.5%	43.6%	15.6%	44.5%	16.7%
O=C(/C=C/c1ccccc1)N(C1CCCCC1)C1CCCCC1	74.3%	84.7%	105%	131%	86.8%	84.3%	70.9%	73.8%	82.2%	99.9%	104%	81.1%	104%	86%	84.7%	104%	78.1%	105%	80.7%	87.6%
c1ccc(-c2c(-c3ccccc3)[n+](Cc3ccc4ccccc4c3)cn2Cc2ccc3ccccc3c2)cc1	-74.9% (active)	-75.8% (active)	-20.8% (active)	-86.1% (active)	-78.6% (active)	-83.9% (active)	-85.8% (active)	-81.8% (active)	-92.2% (active)	-86.4% (active)	-96.1% (active)	-63.1% (active)	-82.2% (active)	-79.4% (active)	-96.2% (active)	-89.1% (active)	-97.9% (active)	-88.3% (active)	-84% (active)	-85.8% (active)
C[N+]1=C(/C=C/c2ccccc2Cl)C(C)(C)c2ccccc21	74.3%	80%	98.6%	98.7%	103%	90.1%	81.8%	92.5%	95.9%	95.9%	94.5%	77.3%	98.4%	98%	89.2%	96.7%	103%	101%	92%	97.8%
